HT1080-NT tox: qHTS for induction of synthetic lethality in tumor cells producing 2HG: qHTS for the HT-1080-NT fibrosarcoma cell line | HT-1080-NT fibrosarcoma viability, CellTiter-Glo ATP luminescence, 48 h | Potency, µM (series often up to 46.1 µM), inactives show top-dose activity, negative = less viability, hits mostly cytotoxic | actives 1.6% (n = 360,000);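 note: NT is the 2HG producing partner of a matched IDH1 knockdown line; potency is the fitted concentration of half-maximal effect; 0% = DMSO-treated cells and -100% = media-only wells without cells; nearly all actives have a fitted effect of over 55% in size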
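Compounds were tested in concentration-response format on HT-1080-NT cells for 48 hours at 37 degrees C. Cell viability came from CellTiter-Glo luminescence; curves were classified by r2, response magnitude and activity.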
DT40 TDP1 CPT: qHTS for Inhibitors of human tyrosyl-DNA phosphodiesterase 1 (TDP1): qHTS in cells in presence of CPT | chicken DT40 Tdp1-/-;hTDP1 cells + 20 nM CPT, ATP luminescence, 48 h | actives 12% (n = 420,000) | Potency, µM (top dose mostly 46.2 µM), for the others: at the highest dose activity change, negative = growth inhibition, most hits filed as inhibitors; note: potency is the fitted concentration of half-maximal effect; nearly all actives have a fitted effect of over 55% in size
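Chicken DT40 Tdp1-/- cells complemented with human TDP1, 400 cells/well, exposed to compounds plus 20 nM camptothecin for at least 48 h at 37 C; viability read as ATP content by CellTiter-Glo luminescence.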
HT1080 IDH1KD tx: qHTS for induction of synthetic lethality in tumor cells producing 2HG: qHTS for the HT-1080-IDH1KD cell line; HT-1080 IDH1 knockdown viability, ATP luminescence, 48 h; Potency, µM (highest dose often 46.1 µM), for inactives: at the top dose activity, negative = toxicity, usual class: cytotoxic; actives 2% (n = 360,000); AID 686971, 2013;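 note: potency is the fitted concentration of half-maximal effect; 0% = DMSO wells and -100% = cell-free medium wells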
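Using the IDH1-knockdown HT-1080 line run in the same batch and compound series as the NT line, viability after 48 h at 37 °C was determined by CellTiter-Glo luminescence and expressed as % activity.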
DT40 TDP1 no CPT: qHTS for Inhibitors of human tyrosyl-DNA phosphodiesterase 1 (TDP1): qHTS in cells in absence of CPT; DT40 Tdp1-/- hTDP1 cells, no CPT, ATP luminescence, 48 h; Potency, µM (series often up to 46.2 µM), without a hit: at the top dose activity change, negative = growth inhibition, actives largely listed as inhibitors; actives 15% (n = 420,000); AID 686978, 2013; note: potency is the fitted concentration of half-maximal effect; nearly all actives have a fitted effect of over 55% in size
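Growth of hTDP1-complemented DT40 Tdp1-knockout cells is measured by ATP luminescence after at least 48 hr compound exposure at 37 °C, with DMSO substituting for the 20 nM CPT used in the parallel screen.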
IL-1B inflam inh: qHTS for Inhibitors of Inflammasome Signaling: IL-1-beta AlphaLISA Primary Screen. THP-1 LPS/ATP IL-1B secretion, AlphaLISA, 16 h; stronger effect = lower value. activity change, % at 57.5 µM. actives 4.7% (n = 360,000); in the data active = activity change below about -50%; inconclusive = mostly about -30% to -49%
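Secreted IL-1B measured by AlphaLISA bead assay after 16 h compound exposure of THP-1 cells; compounds (final up to 57.5 uM) added 1 h before LPS (250 ng/mL) and ATP (1.25 mM) stimulation; lower signal means less secretion.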
Active calls of the source: *; ? = inconclusive; . = no result shown; [ ] = dose if it differs, or a comment. Rows were chosen to be rich in hits. Some 19% of all compounds tested hit in one or more screens of this group. Unless noted, calls come from the whole dose curve; as a rule, active = well fitted curve in the direction sought with a large enough effect; inconclusive = small, poorly fitted or top-dose-only effect, or another doubt; inactive = no such curve, though single readings can be large; an effect the other way counts as inactive or inconclusive. Unless noted, % is set by controls: 0 for no effect and ±100 for the full control effect.

SMILES	HT1080-NT tox	DT40 TDP1 CPT	HT1080 IDH1KD tx	DT40 TDP1 no CPT	IL-1B inflam inh
Cc1ccc(C(=O)Nc2ccccc2N2CCCCC2)cc1S(=O)(=O)N1CCOCC1	5%	?	-25%	?	-9
COc1ccccc1N1CCN(S(=O)(=O)c2c(C)sc3ncn(CC(=O)N(C)c4ccc(Cl)cc4)c(=O)c23)CC1	.	18µM*	.	16µM*	.
COc1cccc(-c2nn(C)c3sc(C(=O)NCCc4cccc(C)c4)cc23)c1	.	10µM*	.	5.2µM*	.
CC1CCN(CCCC(=O)c2ccc(F)cc2)CC1	.	-5%	.	-12%	.
CCCC(=Nc1ccc(N)cc1)C1=C(O)C(C(=O)OC)C(C)(C)CC1=O (stereo unspecified)	2%	-11%	1%	?	13
CCCCCOc1ccc(OC(=O)c2ccncc2)cc1	-13%	12µM*	?	13µM*	23
Cc1ccccc1OCC(=O)Nc1cccc(NC(=O)c2ccco2)c1	2%	?	0%	?	-7
CCN(CC)C(=O)CCNS(=O)(=O)c1ccc(C)cc1	5%	-1%	3%	1%	14
O=C(NNC(=O)c1ccccn1)c1cccc([N+](=O)[O-])c1	-1%	16µM*	-16%	16µM*	108
COCCNC(=O)C1(C)Cc2c(-c3ccc(N(C)C)cc3)ccnc2O1 (stereo unspecified)	-24%	5.2µM*	-21%	4.6µM*	9
O=c1[nH]c(=O)c2[nH]c(=S)[nH]c2[nH]1	?	-25%	22%	16%	8
CCOc1ccc(S(=O)(=O)N2CCCCC2)cc1NC(=O)c1cccnc1OCC	6%	?	12%	?	-29
Cc1cn(C2OC(COC(=O)c3ccccc3)C(O)C2O)c(=O)[nH]c1=O (stereo unspecified)	2%	10%	4%	5%	15
COCCNC(=O)CN(Cc1cccs1)C(=O)CCC(=O)Nc1nccs1	-7%	-9%	-2%	-24%	-9
O=C(C[C@@H]1C[C@H]2c3cc(NC(=O)C4CCC4)ccc3O[C@H]2[C@@H](CO)O1)NCc1ccc(-c2ccccc2)cc1	?	18µM*	?	21µM*	5
Cc1ccc(OCCN(C)C(=O)C2CCC(=O)N(CCCN3CCCC3=O)C2)cc1 (stereo unspecified)	6%	3%	5%	-16%	23
CC(=O)c1ccc(F)c(-c2cc(C)cc3c2OC(CNC(=O)C[C@@H]2C[C@@H](C)NC(=S)N2)C3)c1 (stereo partly specified)	.	-13%[9.04 µM]	.	-18%	.
O=C(Oc1ccccc1)N1CCC2(CCCN(c3ccncc3)C2)CC1	.	21µM*	.	15µM*	.
COc1ccc2c(c1)C1=NN(/C(C)=C/C(C)=O)C(c3ccc(F)cc3)C1CC2 (stereo unspecified)	5%	?	13%	?	-10
O=[N+]([O-])c1ccc(N=Nc2ccc(O)c3ccccc23)cc1	26µM*	15µM*	?	2.6µM*	-76*
CCc1ccc(NC(=O)CSC2=Nc3ccccc3C3=NC(CCC(=O)NCCc4ccccc4)C(=O)N23)cc1 (stereo unspecified)	.	23µM*	.	?	.
COc1ccccc1NC(=O)C(C)Sc1nc2ccccc2c(=O)n1CC1CCCO1 (stereo unspecified)	3%	?	-5%	-24%	-1
COc1ccc(CNC(=O)C(C)n2nc(C)c3c(C)n(-c4ccc(C)cc4)nc3c2=O)cc1 (stereo unspecified)	-20%	18µM*	-6%	?	-15
Cc1ccnc(NC(=O)c2ccc(NS(=O)(=O)/C=C/c3ccccc3)cc2)c1	10%	-2%	6%	-9%	-12
CCCCOC(=O)Cn1nnc2sc(-c3ccccc3)cc2c1=O	.	-14%	.	-20%	.
SMILES	HT1080-NT tox	DT40 TDP1 CPT	HT1080 IDH1KD tx	DT40 TDP1 no CPT	IL-1B inflam inh
Cc1cc(=O)n2ccccc2c1C#N	22%	-10%	1%	-11%	6
Cc1cccc(NC(=O)CN2CCN(CC(=O)NCc3ccc(Cl)cc3Cl)CC2)c1C	-3%	23µM*	11%	?	2
O=C(NC1CCCC1)C(c1ccncc1)N(Cc1ccco1)C(=O)c1ccc(-c2ccccc2)[nH]1 (stereo unspecified)	?	23µM*	15µM*	16µM*	-105*
CC(C)(C)c1ccc(Oc2ccc(NC(=O)c3ccco3)cn2)cc1	18µM*	1.8µM*	7.3µM*	1.6µM*	-12
CCc1noc(C)c1C(=O)NNC(=O)c1ccccc1Cl	11%[9.24 µM]	-6%	9%	15%	23
CC(C)C[C@@H](CN1CCCC1CN1C(=S)NC[C@@H]1Cc1ccccc1)N1C[C@H](Cc2ccccc2)N(CCc2ccccc2)C1=S (stereo partly specified)	-2%	?	-2%	9.2µM*	11
CC(C)CCNC(=O)C1CCN(C(=O)N2CCOc3ccc(Cl)cc32)CC1	.	26µM*	.	?	.
CC(C)N(C)c1ncnc2c1ncn2[C@H]1CN(Cc2ccncc2)C[C@@H](CO)O1	3%	23µM*	1%	23µM*	15
Cn1c(=O)[nH]c(=O)c2c1nc(CN1CCN(c3cccc(Cl)c3)CC1)n2CCc1ccccc1	?	?	?	?	-19
O=C(N/N=C/c1ccccc1OC(=O)c1ccc2c(c1)OCO2)c1ccccc1	-2%	4.1µM*	-19%	4.1µM*	0
COc1ccc2c(CNC3CCCCCC3)c(C(=O)O)n(Cc3ccc(C)cc3)c2c1	.	26µM*	.	?	.
CC(C)NC(=O)c1ccc(COc2cc(Cl)ccc2Cl)o1	?	-30%	-21%	21µM*	-62*
N=C1C(c2nc(-c3ccc(Cl)cc3)cs2)=C(O)CN1CCCN1CCOCC1	23µM*	26µM*	?	26µM*	?
O=C(NCc1ccccn1)C(=O)NCC1OCCN1S(=O)(=O)c1ccc([N+](=O)[O-])cc1 (stereo unspecified)	-1%	-26%	0%	-7%	0
Cc1nc(SCC(=O)Nc2cccnc2Cl)nc(C)c1C	2%	-5%	0%	0%	-8
CCOc1ccccc1CNC(=O)C1CCN(S(=O)(=O)N2CCC(C)CC2)CC1	2%	?	1%	?	-19
COc1ccccc1Oc1nc([N+](=O)[O-])nn1CC(N)=O	-3%	-25%	1%	?	20
O=C(C[C@H]1C/C=C\CC[C@H](Cc2ccc(F)cc2)C(=O)OCCNC1=O)NCCO	11%	-9%	4%	2%	-7
COC(=O)c1cc(OC)c(OC)cc1NC(=O)Nc1ccc(OC)cc1	15%	2%	16%	-5%	-11
Cc1c(Cl)cccc1Nc1nn2c(=O)c3ccc(C(=O)NCCC4=CCCCC4)cc3nc2s1	.	?	.	4.6µM*	.
Cn1c(=O)[nH]c(=O)c2c1nc(Br)n2CCSc1ncccn1	0%	4%	18%	-8%	8
